Experimental findings from article PMC12136788 are described below.

Residue numbers refer to the chain shown, from its start. Over roughly 24,000 sequences, “enrichment r” has its median near 0.99; the highest 2% begin near 3.7. The sample as a whole holds a higher share of the highest values than the screen did.

T1: UNK ZnF1-3 (human, UniProt Q9C0B0 31-174)
T1 sequence: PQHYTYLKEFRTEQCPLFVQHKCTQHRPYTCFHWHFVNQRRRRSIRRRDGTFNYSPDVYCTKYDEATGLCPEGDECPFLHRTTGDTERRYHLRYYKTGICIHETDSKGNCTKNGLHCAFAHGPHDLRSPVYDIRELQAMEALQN

B1: chr3:9412954:9412955:+_ENSG00000134077_ENST00000452837|hu_mus|hu_hu_hu_mus_False|58_68 (ssRNA)
RNA: GGGAGUUCUACAGUCCGACGAUCGGUUGAUAUCUCUUCUUUGAUGGCUGGAUUUUCAUAAUAGUCCAAGAUAUGAGAAUCUAAAGCGCUGCUGGCAUGCUUUUUCUUACCAUCUUUCUCAUCUGCUUUGUCUCCUUGUCCACACAACAGAGGAUUGAGCAUCA
B2: chr16:94664741:94664742:+_ENSMUSG00000040785_ENSMUST00000117648|mus_hu|mus_mus_mus_hu_False|1_78 (ssRNA)
RNA: GGGAGUUCUACAGUCCGACGAUCUGGUACUGAUCUUGGUAGCUGAUAUUCAGGAGAAAUGUUGGCCAAGGGUGUAUAUAUGCUGGUGUACUGGGGCAAACCUGGUAACACGUUUAUGUAUGCUGGCGGUGUCUGGGUGCCAAACAACAGAGGAUUGAGCAUCA
B3: chr5:37680062:37680063:+_ENSMUSG00000029121_ENSMUST00000031004|mus_hu|mus_mus_mus_hu_False|1_8 (ssRNA)
RNA: GGGAGUUCUACAGUCCGACGAUCUUUGGGUGUAGCUGGUACCUCGUACACAGGACCGUCAUACAUGCCCCUGGAAACCCCUUGCAAUCCAAAAACCUUAUUCCUGAUUUUGACGCGCUGGUACAGGUGCUCUGGGAAUGGCUUCAACAGAGGAUUGAGCAUCA
B4: chrX:98862621:98862622:+_ENSMUSG00000034160_ENSMUST00000044475|mus_hu|mus_mus_mus_hu_False|18_28 (ssRNA)
RNA: GGGAGUUCUACAGUCCGACGAUCCUGCAUCUCCUUUAGAGUGUUUCCCAUAUUAGAGUAGGCAUCAGCAAAGGUAGGACUGAUUCGAAUAGCCUCCUUAUAAUGCAUCAGUGCUUCCUGCAGCUUGCCCUGCUGCUGCAGUACCAACAGAGGAUUGAGCAUCA
B5: chr7:135840685:135840686:-_ENSMUSG00000048170_ENSMUST00000057557|mus_mus|FALSE|FALSE (ssRNA)
RNA: GGGAGUUCUACAGUCCGACGAUCCAACUCCCUUGAUUUAUCAAGGCCGACCCUGUUUCCUUGGUUAGCAGGGAAGAAUCUAAGGGACCACUGAUUGAUCUUCACACACAGCAGAUGAGAUUAACAGCAAGGUUCUAACUUUUCCAACAGAGGAUUGAGCAUCA
B6: 128051196_128051651_161_3pUTR_ENSG00000163161_ENST00000285398|human|control|control (ssRNA)
RNA: GGGAGUUCUACAGUCCGACGAUCCGCCGCCGAGGGAACCGCUUCCUGAGGGUCGUUCCCCGGGGCGUCCUCUUCAUCAUCCUCUUCAUCCUCAUAGUGCCGCUUCCUGGAUUUCUUCUUGUCGCGGUCCGCUCGGUCUCUUUUCAACAGAGGAUUGAGCAUCA
B7: chr1:235506153:235506154:+_ENSG00000152904_ENST00000391855|hu_mus|FALSE|FALSE (ssRNA)
RNA: GGGAGUUCUACAGUCCGACGAUCGAAGACAGCUACACUUACAUAUAAUAAAUAAAUCUUAAAAAAAAAAAAAAGAAAAGAUAAAUGGGAUGAAGCCACUCCUCAUUUUCAACUGAAAGAAGCUACUGAGUCUAAUCCAGAAAGCAACAGAGGAUUGAGCAUCA
B8: chr2:27118074:27118075:-_ENSMUSG00000009621_ENSMUST00000056176|mus_mus|FALSE|FALSE (ssRNA)
RNA: GGGAGUUCUACAGUCCGACGAUCCACAGAUAUAUAAUGGGAGACUUAGAUGAAAUAAUUACAACUUCCCCUCCCCCUUCUAAAAUACAAACAGAUAAAACAUAACAGGACAAAAAAAGCUACAACAACAGAAAAACAAACAGACAACAGAGGAUUGAGCAUCA
B9: chr16:94690093:94690094:+_ENSMUSG00000040785_ENSMUST00000117648|mus_hu|mus_mus_mus_hu_True|1_48 (ssRNA)
RNA: GGGAGUUCUACAGUCCGACGAUCGGGCUGGGAUGACGGACACACAGCCUCGAUUCCAGGGGGAAAAAGUCUUAGUCGAUACUAAUUUAAAAAGUAUAAUGAUUUUUGAAAAUCAGAUUACAUCUAUAAAAGAUGAAAGCACUUCAACAGAGGAUUGAGCAUCA
B10: chr15:12269436:12269437:+_ENSMUSG00000022200_ENSMUST00000059680|mus_mus|motif|central (ssRNA)
RNA: GGGAGUUCUACAGUCCGACGAUCUAAAAGACUUUUUCUUCUCAUUCCACAAGCCUCUAACUGUAACCUUCCUCUCAAAGCGGAUUCAAUUAACAUACAGCCACGUAAUCCAGAUGAUAUACAGUCAUUCCAAAAUGAUGUGUACAACAGAGGAUUGAGCAUCA
B11: chr2:27118074:27118075:-_ENSMUSG00000009621_ENSMUST00000056176|mus_mus|motif|central (ssRNA)
RNA: B8 RNA with U80G, A81G
B12: chr5:145543945:145543946:-_ENSG00000133706_ENST00000545646|hu_hu|hu_hu_hu_mus_True|1_108 (ssRNA)
RNA: GGGAGUUCUACAGUCCGACGAUCCUGAAUAGCCAGUGGUGGGAAAUAAUCAAGCCAGUGCUCUGCUUCAGAAAACUUCACUAUGUCGUCAUCAGAGAGCCCAAGGGAUUUCAUAAUGUCCCACUGGUACUUAGAAGAUCCAGCCAACAGAGGAUUGAGCAUCA
B13: chr14:62194323:62194324:+_ENSG00000100644_ENST00000337138|hu_mus|motif|central (ssRNA)
RNA: GGGAGUUCUACAGUCCGACGAUCUCUUUCAUCACAGUAAGAAAAUUUCAUAUCGAGGCUGUGUCGACUGAGAAAUGUCUUGCGGUCGGAAGGAAUUUCAAUAUUUGACGGAUGAGGAAUGGGUUCACAAAUCAGCACCAAGCACAACAGAGGAUUGAGCAUCA
B14: chrX:15845472:15845473:-_ENSG00000182287_ENST00000329235|hu_mus|motif|central (ssRNA)
RNA: GGGAGUUCUACAGUCCGACGAUCCCACAAGAAGUCAUCAGCAAGGGAGGACAGUUAUGUCAGUCCAAUUUCUUCAAGAACACGGCGUGGGGUUUCAGCUUCUUUUGCAUCCUCCUGCAGGAGAUCGGCCUGCUCAAUUGCUUUCAACAGAGGAUUGAGCAUCA
B15: chr17:8508246:8508247:-_ENSG00000133026_ENST00000269243|hu_hu|motif|central (ssRNA)
RNA: GGGAGUUCUACAGUCCGACGAUCGUACAUUUCAAUAAUAUUCUCAGAGUAAAUUGGAAGAUUCUUGUAAGGGUUUAUAACGGCACAGAAGAGUCCAGAAUAAGUAUAGAUUAGUCCUGAAUAGUAGCGAUCCUUCAGAUUAUGCAACAGAGGAUUGAGCAUCA
B16: chr17:39847130:39847131:+_ENSG00000173812_ENST00000469257|hu_mus|motif|central (ssRNA)
RNA: GGGAGUUCUACAGUCCGACGAUCAUUACAUUAUACAAGCUGUGAGGUUUUUAAACUUGUGACAAGGGACAGAAGGGAAAUUCGGCUCAUUGCAAGGAAAUCCUCACUUAAGCUUCAGAGAGCCACAAGCACUUAAAACCCAUGCAACAGAGGAUUGAGCAUCA
B17: 75584029_75587226_729_CDS_ENSG00000119638_ENST00000238616|human|control|control (ssRNA)
RNA: GGGAGUUCUACAGUCCGACGAUCCGUCUCAGCCAUGGAAUACUCAGAAUUAAGUUUCUUUGCUAGGCCAUAAUCUCCAAGUUUUAUCAGGUUUGCCUUGGUCAGAAAAAUAUUUAAUGUCUUUAUAUCUCUAUGAAGGAUUCCCAACAGAGGAUUGAGCAUCA
B18: chr18:86887116:86887117:+_ENSMUSG00000024647_ENSMUST00000068423|mus_mus|FALSE|FALSE (ssRNA)
RNA: GGGAGUUCUACAGUCCGACGAUCCGCGUCAGCUCCGCCAUUGUUAAGGGAUUCAUGAGCAAUGAGCAAUGCCAGGUUACUAAGGGAUCCCAGAGAAUAAAUUAAAAAAAAAAAAAAAUGAAAUCCACGUUGCAAGUUUGAAGCCAACAGAGGAUUGAGCAUCA
B19: chr19:7360422:7360423:-_ENSMUSG00000024969_ENSMUST00000032557|mus_mus|FALSE|FALSE (ssRNA)
RNA: GGGAGUUCUACAGUCCGACGAUCAUAAGGAGGACUGCCACAGAAAGUAUCCAGCUUGUUCCCAAAGGUGAAUUCGUUGCUAAAGCCAAAGUCUGCAAUCUUGAUGUUCAUAUCAGCAUCCAGGAGCAGGUUUUCUGCCUUUAGCAACAGAGGAUUGAGCAUCA
B20: chr5:56168760:56168761:+_ENSG00000095015_ENST00000399503|hu_hu|motif|central (ssRNA)
RNA: GGGAGUUCUACAGUCCGACGAUCUCUAGAAAAUAAGCAGCCAACGAGUUCCAUUCCAAACACCUGAAUCCAUGGCUCAGCGGAAUCUUUGUAAGCAGGAGGGAUUUGCUGAGUUCCAUAAUGAGUAAGGUUAAAAUUGCUCUCCAACAGAGGAUUGAGCAUCA
B21: chr18:86887116:86887117:+_ENSMUSG00000024647_ENSMUST00000068423|mus_mus|motif|central (ssRNA)
RNA: B18 RNA with U80G, A81G
B22: 9136497_9143069_760_3pUTR_ENSMUSG00000033499_ENSMUST00000091829|mouse|control|control (ssRNA)
RNA: GGGAGUUCUACAGUCCGACGAUCCAGAAUUCCAAUGUUUUUUUAAGUACUUCCCGAGGGUCUUCCUGGCUUUCUGGUUGAGACUCAUUUCCUCCCGUAUCGUUGUUCUCAGGCAGAGGUUCAUAUUCUGAAUGGUCCAGAGCCCAACAGAGGAUUGAGCAUCA

The target of the assay is T1, UNK ZnF1-3. Briefly: nsRBNS (natural sequence RNA bind-n-seq); RBNS binding buffer (assumed for nsRBNS): 25 mM Tris pH 7.5, 150 mM KCl, 3 mM MgCl2, 0.01% Triton X-100, 500 ug/ml BSA, 20 U/ml SUPERase-In, 4 C; UNK is unkempt and MSI1 is Musashi-1; names of the RNAs are library labels; protein concentration not given here; high values mean tight binding.
B1 had a binding signal of 0.465 enrichment R.

As for B2, the binding signal turned out to be 0.93 enrichment R.

B3 came in with a binding signal of 0.776 enrichment R.

In turn, B4 registered a binding signal of 1.08 enrichment R.

Molecule B5 returned a binding signal of 1.03 enrichment R.

The molecule B6 gave a binding signal of 0.493 enrichment R.

Regarding B7, the binding signal came out at 20.8 enrichment R.

B8 yielded a binding signal of 4.31 enrichment R.

Take B9: the binding signal was found to be 0.785 enrichment R.

Regarding B10, the binding signal is 0.956 enrichment R.

B11 yielded a binding signal of 3.78 enrichment R.

Consider B12, for which the binding signal is 1.11 enrichment R.

For the molecule B13, the binding signal was 1.84 enrichment R.

Consider B14, for which the binding signal came out at 1.01 enrichment R.

Take B15: the binding signal worked out at 1.92 enrichment R.

In turn, B16 displayed a binding signal of 1.49 enrichment R.

Take B17: the binding signal was determined as 1.02 enrichment R.

In turn, B18 came in with a binding signal of 6.14 enrichment R.

Consider B19, for which the binding signal came out at 0.665 enrichment R.

As to B20, the binding signal amounted to 1.25 enrichment R.

Consider B21, for which the binding signal is 8.87 enrichment R.

Molecule B22 registered a binding signal of 0.744 enrichment R.
